HCMV inh: qHTS Assay for inhibitors of the human cytomegalovirus (HCMV). 410,000 compounds, 4.5% hits. HFF cells, HCMV-luciferase reporter, 72 h; hits give low values. activity change, negative = inhibition, % at 57.5 µM; in the data active = activity change below about -60%; inconclusive = no clear call, values can overlap the other calls; inactive = above about -39%
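Cell-based, HFFs, 1000 cells/well, 16 h 37C; cpds in DMSO + HCMV-luc, MOI 1 PFU/cell; 72 h 37C; OneGlo luminescence after 5 min RT; norm. to buffer vs Salinomycin 10uM.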
MARV entry inh: qHTS for inhibitors of binding or entry into cells for Marburg Virus; Marburg virus pseudotyped entry inhibition, cell reporter; Potency, µM (titrated, usually from 37.8 µM), inactives show at the top dose activity change, negative = inhibition, most hits filed as inhibitors; 300,000 compounds, 1.8% hits; calls by dose curve; tested in HEK293 cells; also: potency is read from the fitted curve at half-maximal effect
Vaccinia mCherry: qHTS for Stage-Specific Inhibitors of Vaccinia Orthopoxvirus: mCherry Reporter Primary qHTS. Vaccinia virus mCherry reporter infection, fluorescence. Potency, µM (top dose mostly 36.5 µM), inactives show at the top dose activity change, negative = inhibition, actives largely listed as inhibitors. 310,000 compounds, 0.63% hits. AID 720579, 2013; calls by dose curve; tested in A549 cells; also: potency is read from the fitted curve at half-maximal effect; nearly all actives have a fitted effect of over 35% in size
Vaccinia Venus: qHTS for Stage-Specific Inhibitors of Vaccinia Orthopoxvirus: Venus Reporter Primary qHTS. Vaccinia virus Venus reporter expression, fluorescence. Potency, µM (top dose mostly 36.5 µM), without a hit: at the highest dose activity change, negative = inhibition, hits mostly inhibitors. 330,000 compounds, 0.46% hits; calls by dose curve; tested in A549 cells; also: potency is read from the fitted curve at half-maximal effect; nearly all actives have a fitted effect of over 30% in size
FMDV inh: High Throughput Screening for Foot and Mouth Disease Virus Antivirals. FMDV antiviral cell-based qHTS. Potency, µM (titrated, usually from 57.9 µM), for the others: at the top dose activity change, negative = inhibition, most hits filed as inhibitors. 410,000 compounds, 1.2% hits; calls by dose curve; tested in HEK293T cells; also: read-out not given here; potency is read from the fitted curve at half-maximal effect; nearly all actives have a fitted effect of over 45% in size
LASV entry inh: qHTS for Inhibitors of binding or entry into cells for Lassa Virus | Lassa virus pseudotype entry inhibition, cell reporter | Potency, µM (doses to about 37.9 µM), without a hit: at the top dose activity change, negative = inhibition, hits mostly inhibitors | 300,000 compounds, 1.2% hits; calls by dose curve; tested in HEK293 cells; also: potency is read from the fitted curve at half-maximal effect; nearly all actives have a fitted effect of over 50% in size
Starred values were filed as active, the others as inactive; i = inactive; ? = inconclusive; / = no result shown; ! = not active in a repeat; [ ] = remark or other dose. Most compounds without a hit are left out; they make up all but 6.5% or so of the library. % is scaled to controls: 0 for no effect and ±100 for the full control effect.

SMILES	HCMV inh	MARV entry inh	Vaccinia mCherry	Vaccinia Venus	FMDV inh	LASV entry inh
CCc1cccc(-n2nnc(-c3nc(-c4ccc5c(c4)OCO5)no3)c2C)c1	-33	/	-8%	-10%	11%	22%[46.1 µM]
CC(C)NCC(O)COc1ccc(Br)cc1 (centres undefined)	12	?	-14%	-13%	-8%	-14%
COC(=O)c1ccc(-c2nc3cc(Cl)c(N)cc3s2)cc1	76	0.5µM*	-27%	-11%	10µM*	?
CNc1nc(N)c([N+](=O)[O-])c(N2CCCCCC2)n1	-13	/	/	/	-8%	/
O=C(NC1CCCC1)C(c1ccc(F)cc1)N(Cc1ccc(F)cc1)C(=O)CCl (centres undefined)	-67*	-7%	-16%	-11%	?	-19%
COc1ccc(C(=O)/C=C/c2ccc(OC)c(CN3CCOCC3)c2)cc1	-77*	?	10µM*	?	14µM*	?
COc1cc(NC(=O)c2c(C)nn(-c3ccc(F)cc3)c2-n2cccc2)cc(OC)c1	3	/	-8%	0%	-28%	-1%[46.1 µM]
CC1=CC(=O)C(C(C)C)=C/C1=N/OS(=O)(=O)c1ccccc1	-89*	/	/	/	25µM*	/
COc1nnc(OC)c2ccccc12	?	25%	-15%	-3%	/	17%
CCC(C)n1c(NC(=O)c2ccccc2)c(C#N)c2nc3ccccc3nc21 (centres undefined)	-39	?	/	?	11µM*	?
Cc1nc2c3ccccc3nc(NNC(=O)CCC(=O)N3CCN(c4cc(Cl)ccc4C)CC3)n2n1	-7	?	-3%	-9%	-11%	18%[46.1 µM]
CC(=O)N1CCc2cc(NC(=O)C3(C)CCN3Cc3ccc(C(C)C)cc3)ccc21 (centres undefined)	-2	/	-20%	-16%	?	/
CCOC(=O)C1(CC2CC2)CCN(Cc2ccc(OC)cc2F)CC1	?	10µM*	-18%	2%	?	?
O=C(NCCc1ccc(Cl)cc1)c1ccc2c(c1)N(Cc1cccc(Cl)c1)C(=O)c1ccccc1S2(=O)=O	-35	/	-18%	-8%	-11%	-2%[46.1 µM]
C[C@H]1[C@@H](NS(=O)(=O)c2cccc([N+](=O)[O-])c2)CC[C@@]23CCCN2C(=O)CCC[C@@H]13	11	/	/	/	/	/
O=C(CN1Cc2ccccc2C1=O)Nc1cc(F)ccc1F	-18	/	-1%	-3%	12%	15%[46.1 µM]
COc1ccc(CN2CCOc3ccc(CN4CCN(CCO)CC4)cc3C2)c2ccccc12	/	/	-20%	-12%	-7%	/
CC1CCC(C(C)C)C(OCC(O)CNC(C)c2ccccc2)C1 (centres undefined)	-98*	?	10µM*	10µM*	?	?
Cc1ccc2nc(N3C(=O)CNC3=S)sc2c1	-92*	?	-14%	-27%	0%	?
O=C(/C=C/c1ccc(Cl)c([N+](=O)[O-])c1)Nc1ccc(N2CCCC2)c(Cl)c1	-68*	?	i	11%	-18%	-2%
CCOc1ccccc1NC(=O)Cc1csc(COc2cccc(C)c2)n1	?	-5%[46.1 µM]	-11%	-14%	?	5%[46.1 µM]
O=C(Nc1ncc(Cc2ccccc2)s1)C1CCN(C(=O)c2ccco2)CC1	/	/	-8%	-23%	/	/
COc1ccccc1-c1noc2nc(N(C)Cc3ccc(F)cc3)ccc12	-9	/	/	/	/	/
NS(=O)(=O)c1ccc(Nc2nc(-c3ccc(F)cc3)cs2)cc1	-27	?	?	-17%	?	-1%
O=C(CN1CCOCC1)NN=Cc1ccc([N+](=O)[O-])o1	-10	/	3%	-7%	-20%	/
SMILES	HCMV inh	MARV entry inh	Vaccinia mCherry	Vaccinia Venus	FMDV inh	LASV entry inh
CCOc1ccc(C(=O)OCC(=O)NC2CCCCCCC2)cc1	10	/	/	/	-23%	/
COc1ccc(NS(=O)(=O)c2ccc(C(=O)N3CCCCCC3)cc2)cc1	-74*	?	-19%	-14%	-22%	?
Cc1cccc2cc(CN(C(=O)c3ccc(N4CCCCC4)cc3)C3CC3)c(N3CCC(O)CC3)nc12	/	/	-21%	-5%	-9%	/
CCOC(=O)C1=C(C)N=C2SC=C(C)N2C1c1ccc(OC)cc1 (centres undefined)	1	5µM*	i	-16%	-5%	?
O=C(CCSCc1ccccc1Cl)N1CCN(c2ccc(F)cc2)CC1	-64*	/	-16%	-14%	3%	10%[46.1 µM]
c1ccc(CN2CCN(c3ncnc4c3[nH]c3ccccc34)CC2)cc1	-106*	?	7.1µM*	?	10µM*	?
COc1cc(C(=O)OCCCN2CCCN(CCCOC(=O)c3cc(OC)c(OC)c(OC)c3)CC2)cc(OC)c1OC	171	5.2µM*	-6%	-9%	-15%	?
Cn1c(=N)n(CC(=O)c2ccccc2)c2ccccc21	-15	2µM*	?	-1%	0%	7.1µM*
Cc1ccc(-c2noc(-c3cccnc3NCc3ccco3)n2)cc1	56	?	-13%	0%	27%	24%[46.1 µM]
O=C(CCC(=O)N1CCOc2ccc(Cl)cc21)NCCCN1CCN(c2ccccc2F)CC1	-24	/	?	-11%	?	/
COc1ncc2nc(-c3ccccc3)c(=O)n(CCC#N)c2n1	/	/	/	/	6%	/
O=C(c1ccc2c(=O)n(CCc3ccccc3)c(=O)[nH]c2c1)N1CCN(c2ccc(Cl)cc2)CC1	-30	?	-28%	-30%	16µM*	?
COc1ccc(-c2cc3nc(-c4ccccc4)cc(N4CCN(C(=O)c5ccoc5)CC4)n3n2)cc1	-19	/	-11%	-18%	?	/
COC(=O)C1=C(C)N(CC2CC2)C(=NCCc2cccnc2)NC1c1ccccc1 (centres undefined)	/	4%[14.2 µM]	/	/	/	0%[14.3 µM]
NS(=O)(=O)c1ccc(CCNc2ccc(C(F)(F)F)cn2)cc1	-77*	-1%[46.1 µM]	-6%	-4%	-9%	/
COc1ccc(NC(=O)CC2C(=O)N(c3cccc(OC)c3)C(=O)N2CCC2=CCCCC2)cc1 (centres undefined)	-9	?	-11%	-13%	-21%	11µM*
COC(=O)[C@@H]1[C@@H](CO)[C@@H]2Cn3c(ccc(Br)c3=O)[C@H]1N2S(=O)(=O)c1ccccc1F	-6	/	/	/	/	/

Source: PubChem BioAssay (National Center for Advancing Translational Sciences (NCATS))
